# Assay results taken from PubChem BioAssay (NCI).
# Several values for one entry are separate records, joined by “and”; a condition that tells them apart may be missing. Equal values may be shown once. Compounds without any hit were thinned out: in the full panel of roughly 83,000, 20% have a hit.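 Single-concentration screen, 48 h exposure, 96-well plates. Endpoint: percent growth. Below 10 = active.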 Activity calls are given as the source filed them.
# Tested on: PC-3 prostate
# Experiment: NCI-60 one-dose screen, 48 h (100 = growth as untreated, 0 = no growth, -100 = all killed)
# Details: 10 µM
# Description: Growth inhibition of the PC-3 human tumor cell line is measured as a screen for anti-cancer activity. Cells are grown in 96 well plates and exposed to the test compound for 48 hours. Compounds are tested at a single concentration, which is 10^-5 M for most compounds. The reported endpoint is percent growth (GI% or GIPRCNT), where numbers from 0 - 100% represent growth inhibition, and numbers from -100% - 0 represent cell death. For example, a value of 40 represents 60% growth inhibition. A value of 0 means no net growth occurred over the course of the experiment. A value of -40 indicates 40% of cells at the beginning of the experiment died by the end of the experiment. A value of -100 means all cells are dead at the end of the experiment.
# NCI-60 Human Tumor Cell Lines Screen was performed using the standard one-dose NCI protocol, which is described in more detail at https://dtp.cancer.gov/discovery_development/nci-60/default.htm.
# Compounds with GIPRCNT values below 10 were considered active. Activity score was based on GIPRCNT using the following formula: […]
# Score is 0 for GIPRCNT values of 100 or above, 50 for GIPRCNT values of 0, and 100 for GIPRCNT values of -100.
row,SMILES,growth
1,COc1ccc(C(=O)/C=C/c2ccc(OCc3ccc(Cl)cc3)cc2)cc1OC,97.5% (inactive)

# Same assay, conditions: 10 µM unless noted
row,SMILES,growth
1,CCCCn1c(C(=O)c2c[nH]c3ccccc23)n[nH]c1=S,93.8% (inactive)
2,COc1ccc(-c2nn3c(-c4cc(F)c(Cl)cc4Cl)nnc3s2)cc1,42.8% (inactive)
3,CC(=NCc1ccccc1)c1ccc(O)cc1O,81.7% (inactive)
4,COc1ccc(CCNC(=O)COc2cc3c(Nc4ccc(F)c(Cl)c4)ncnc3cc2OC)cc1OC,92.1% (inactive)
5,[2H]C([2H])([2H])Oc1cc(F)ccc1/C=C/C(=O)/C=C(/C=C/c1ccc(F)cc1OC([2H])([2H])[2H])OB(F)F,43.8% (inactive)
6,Nc1nc(Cl)nc2c1ncn2C1OC(CO)C(O)C1O (stereo not given),65.6% (inactive) and 67.5% (inactive)
7,Cc1cc(N2CCN(CC(=O)Nc3ccc4c(ccn4Cc4ccccc4)c3)CC2)nc(N2CCCCCC2)n1,28.2% (inactive)
8,CCCCCCCCCCCCCCCCCCn1cc(COc2ccc(C=O)cc2)nn1,99% (inactive)
9,CCN1C(=S)N(CC)C2C1NC(=S)N2/N=C/C=C/c1ccccc1 (stereo not given),36.5% (inactive)
10,COc1cc(Cl)cc(-c2nn(C(=O)NS(=O)(=O)c3ccc(Cl)cc3)cc2-c2ccncc2)c1,88.9% (inactive)
11,CC(=O)N1N=C(c2ccc(Nc3nc(Nc4ccc(F)cc4)nc(Nc4ccc(Cl)cc4)n3)cc2)CC1c1ccc(N(C)C)cc1 (stereo not given),22.2% (inactive)
12,COc1ccc(C/C(C)=C(/c2ccc(OCCN3CCCC3)cc2)c2ccc(OC(=O)NCc3ccccc3)cc2)cc1,67.3% (inactive)
13,CC(=O)c1nn(-c2ccccc2)/c(=N/N=Cc2cn(-c3ccccc3)nc2-c2cc3ccccc3oc2=O)s1,101% (inactive)
14,CCN(CC)/C([O-])=c1\cccc\c1=C1\N=C(c2ccccc2)N=C1[n+]1ccc(-c2ccccc2)cc1,92.8% (inactive)
15,CC1=C2[C@@H](CC1)[C@]1(C)O[C@@](C3CC3)(C[C@H]1OC(=O)CO)[C@H]2OC(=O)/C=C/c1ccccc1,68% (inactive)
16,O=Nc1ccc(NO)c2ccccc12,81.9% (inactive) and 36.4% (inactive)
17,CC(=O)N1N=C(c2ccc(Nc3nc(Nc4ccc(F)cc4)nc(Nc4ccc(F)cc4)n3)cc2)CC1c1ccccc1 (stereo not given),70% (inactive)
18,N=c1ccccn1CCO,92.7% (inactive)
19,O=C(N=Nc1c(O)[nH]c2ccccc12)Nc1ccc(Br)cc1,91.9% (inactive)

row,SMILES,growth
1,c1cc(NCCCCN2CCOCC2)c2ccc3c(ccc4c(NCCN5CCOCC5)ccnc43)c2n1,57.2% (inactive)
2,CC1=CC=C(NC(=O)/C=C/c2ccccc2)CC1Nc1nccc(-c2cccnc2)n1 (stereo not given),25.2% (inactive)
3,Cc1ccc(C(=O)Nc2ccc(CN3CCN(C)CC3)c(C(F)(F)F)c2)cc1C#Cc1cnc(N)cc1C#N,-33.9% (active)
4,Nc1[nH]nc(Nc2ccccc2)c1-c1nc2ccccc2s1,14.9% (inactive)
5,CCC(=O)Oc1cc(Cl)c(Cl)cc1Cl,96.4% (inactive)
6,O=C(N=Nc1c(O)[nH]c2ccccc12)Nc1ccccc1Cl,92.5% (inactive)
7,COc1ccc(/C=C2\COc3ccc(O)c(O)c3C2=O)c(OC)c1OC,36.8% (inactive)
8,CN(C)c1ccc2nc3ccc(=O)cc-3sc2c1,29.7% (inactive) and 33% (inactive)
9,N#Cc1ccccc1OCC(=O)Nc1nc2c(s1)COc1ccccc1-2,102% (inactive)
10,O=C(NNc1ccccc1)C1CCCN1 (stereo not given),77% (inactive)
11,O=Nc1c(O)ccc2ccccc12,6.57% (active) and 72.4% (inactive)
12,CC/C(=C(/c1ccc(Cl)cc1)c1ccc(OCCN2CCOCC2)cc1)c1ccccc1,73.1% (inactive)
13,O=C(NNC(=S)Nc1ccccc1)c1ccncc1,90.1% (inactive)
14,N#Cc1c(-c2cccc(F)c2)cc(-c2cccnc2)[nH]c1=O,101% (inactive)
15,Cc1ccc2c(c1)C(C)Cc1c(ncnc1-n1cnc3cc(C)ccc31)N2C (stereo not given),24.5% (inactive)
16,O=C(Nc1cc(C(F)(F)F)cc(C(F)(F)F)c1)c1cc(Cl)ccc1O,5.05% (active) and -0.956% (active)
17,CC12CCC(C(=O)CC1=O)C2(C)C (stereo not given),97.2% (inactive) and 104% (inactive)
18,COc1ccc(Cn2cc(C(=O)Nc3cccnc3Nc3ccccc3)nn2)cc1,91% (inactive)
19,COc1cc(CNC(=O)CCCC/C=C/C(C)C)ccc1O,86.6% (inactive) and 88.1% (inactive)

# Same assay, conditions: 100 µM
row,SMILES,growth
1,COc1ccc(C(=O)/C=C/c2ccc(OCc3ccc(Cl)cc3)cc2)cc1OC,16.9% (inactive)
